In the supplement of paper PMC10849652 one finds log2 fold change data, which are given here for 36 targets.

About 7,900 targets were measured; listed, in parts, are those with a hit and a random draw of the rest. About 0.6% of all pairs of compound and target were hits. Values without a mark were called inactive.

UniProt Q96CF2, sequence (Q96CF2 whole entry, looked up): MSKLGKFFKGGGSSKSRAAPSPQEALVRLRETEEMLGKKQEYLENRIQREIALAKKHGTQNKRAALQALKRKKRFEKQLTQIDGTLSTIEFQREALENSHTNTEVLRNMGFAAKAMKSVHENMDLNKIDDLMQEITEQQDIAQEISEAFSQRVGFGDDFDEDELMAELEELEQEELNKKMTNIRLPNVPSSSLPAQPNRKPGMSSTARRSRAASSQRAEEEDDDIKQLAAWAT
UniProt Q7KZN9, sequence (Q7KZN9 whole entry, looked up): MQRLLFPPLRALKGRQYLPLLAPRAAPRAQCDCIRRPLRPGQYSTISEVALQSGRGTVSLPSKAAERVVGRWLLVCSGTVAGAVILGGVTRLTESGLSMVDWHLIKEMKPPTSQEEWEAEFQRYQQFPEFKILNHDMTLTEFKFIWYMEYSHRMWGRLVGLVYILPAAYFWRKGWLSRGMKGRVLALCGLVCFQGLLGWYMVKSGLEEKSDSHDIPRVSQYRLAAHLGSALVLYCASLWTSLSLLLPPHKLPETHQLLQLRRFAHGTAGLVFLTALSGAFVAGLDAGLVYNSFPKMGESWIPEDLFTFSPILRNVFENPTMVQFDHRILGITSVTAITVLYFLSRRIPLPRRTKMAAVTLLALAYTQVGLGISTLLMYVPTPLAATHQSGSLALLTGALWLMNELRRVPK
UniProt P23786, sequence (P23786 whole entry, looked up): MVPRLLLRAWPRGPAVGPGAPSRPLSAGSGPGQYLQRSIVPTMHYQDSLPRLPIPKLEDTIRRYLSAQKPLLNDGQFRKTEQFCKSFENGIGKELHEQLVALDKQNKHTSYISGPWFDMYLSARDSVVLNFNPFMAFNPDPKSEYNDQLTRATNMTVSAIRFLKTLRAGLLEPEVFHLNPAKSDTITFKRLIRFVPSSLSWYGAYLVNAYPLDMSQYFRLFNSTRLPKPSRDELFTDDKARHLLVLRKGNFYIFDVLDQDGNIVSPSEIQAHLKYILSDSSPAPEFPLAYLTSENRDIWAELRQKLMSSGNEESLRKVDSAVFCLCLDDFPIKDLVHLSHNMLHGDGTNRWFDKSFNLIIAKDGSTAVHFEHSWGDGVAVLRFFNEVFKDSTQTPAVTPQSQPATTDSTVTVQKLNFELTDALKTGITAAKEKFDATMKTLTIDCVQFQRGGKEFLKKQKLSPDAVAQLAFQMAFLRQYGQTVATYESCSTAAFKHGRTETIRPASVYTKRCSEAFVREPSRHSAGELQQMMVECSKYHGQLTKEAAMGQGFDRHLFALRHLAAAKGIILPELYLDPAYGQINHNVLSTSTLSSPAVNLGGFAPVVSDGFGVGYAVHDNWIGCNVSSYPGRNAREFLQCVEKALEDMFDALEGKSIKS
UniProt P35520, sequence (P35520 whole entry, looked up): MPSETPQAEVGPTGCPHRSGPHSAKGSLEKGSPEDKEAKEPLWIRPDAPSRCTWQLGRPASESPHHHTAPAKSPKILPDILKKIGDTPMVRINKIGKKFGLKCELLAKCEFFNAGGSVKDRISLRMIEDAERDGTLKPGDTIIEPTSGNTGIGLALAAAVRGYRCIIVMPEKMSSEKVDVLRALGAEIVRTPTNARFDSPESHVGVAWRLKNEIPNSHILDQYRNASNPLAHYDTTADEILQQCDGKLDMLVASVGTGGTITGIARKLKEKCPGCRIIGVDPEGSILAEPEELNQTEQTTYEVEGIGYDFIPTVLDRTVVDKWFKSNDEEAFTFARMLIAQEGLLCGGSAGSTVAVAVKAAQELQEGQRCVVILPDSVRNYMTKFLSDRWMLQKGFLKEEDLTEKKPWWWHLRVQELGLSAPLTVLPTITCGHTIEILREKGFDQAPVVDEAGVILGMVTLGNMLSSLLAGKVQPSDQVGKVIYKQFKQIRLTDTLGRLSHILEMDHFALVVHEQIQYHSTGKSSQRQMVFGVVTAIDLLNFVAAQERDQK
UniProt P19784, sequence (P19784 whole entry, looked up): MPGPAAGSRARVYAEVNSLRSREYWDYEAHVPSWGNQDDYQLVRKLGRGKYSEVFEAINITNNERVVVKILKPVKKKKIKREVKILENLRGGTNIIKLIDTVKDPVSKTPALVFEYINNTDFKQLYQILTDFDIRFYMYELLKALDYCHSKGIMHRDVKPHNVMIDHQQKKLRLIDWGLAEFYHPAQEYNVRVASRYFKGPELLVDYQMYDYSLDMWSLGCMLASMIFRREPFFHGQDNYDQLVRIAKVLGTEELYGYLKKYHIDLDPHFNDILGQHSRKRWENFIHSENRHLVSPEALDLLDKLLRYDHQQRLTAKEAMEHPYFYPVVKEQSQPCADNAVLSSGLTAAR
UniProt P45973, sequence (P45973 whole entry, looked up): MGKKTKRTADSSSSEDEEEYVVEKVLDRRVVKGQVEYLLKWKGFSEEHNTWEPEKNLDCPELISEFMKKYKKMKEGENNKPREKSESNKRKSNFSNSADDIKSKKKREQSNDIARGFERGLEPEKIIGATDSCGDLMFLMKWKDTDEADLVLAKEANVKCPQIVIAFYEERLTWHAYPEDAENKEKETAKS
UniProt P08174, sequence (P08174 whole entry, looked up): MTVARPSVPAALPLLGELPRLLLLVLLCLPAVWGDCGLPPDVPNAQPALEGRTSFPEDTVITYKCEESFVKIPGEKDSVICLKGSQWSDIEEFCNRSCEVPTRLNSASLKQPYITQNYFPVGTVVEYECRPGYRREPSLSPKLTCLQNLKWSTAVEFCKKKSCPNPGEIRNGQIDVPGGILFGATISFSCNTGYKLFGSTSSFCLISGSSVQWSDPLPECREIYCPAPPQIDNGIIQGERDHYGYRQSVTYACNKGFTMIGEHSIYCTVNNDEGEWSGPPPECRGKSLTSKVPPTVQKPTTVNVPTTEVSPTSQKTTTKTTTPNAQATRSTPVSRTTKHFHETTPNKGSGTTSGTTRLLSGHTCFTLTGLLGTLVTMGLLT
UniProt Q5T6V5, sequence (Q5T6V5 whole entry, looked up): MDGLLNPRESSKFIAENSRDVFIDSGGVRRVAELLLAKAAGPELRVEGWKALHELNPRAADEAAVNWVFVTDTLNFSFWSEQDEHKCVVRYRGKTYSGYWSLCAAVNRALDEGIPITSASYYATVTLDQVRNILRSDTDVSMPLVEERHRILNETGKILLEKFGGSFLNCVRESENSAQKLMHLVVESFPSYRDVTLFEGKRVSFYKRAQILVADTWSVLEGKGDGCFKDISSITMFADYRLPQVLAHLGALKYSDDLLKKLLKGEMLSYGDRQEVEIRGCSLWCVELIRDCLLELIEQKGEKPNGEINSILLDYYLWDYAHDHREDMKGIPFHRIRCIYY
UniProt Q99653, sequence (Q99653 whole entry, looked up): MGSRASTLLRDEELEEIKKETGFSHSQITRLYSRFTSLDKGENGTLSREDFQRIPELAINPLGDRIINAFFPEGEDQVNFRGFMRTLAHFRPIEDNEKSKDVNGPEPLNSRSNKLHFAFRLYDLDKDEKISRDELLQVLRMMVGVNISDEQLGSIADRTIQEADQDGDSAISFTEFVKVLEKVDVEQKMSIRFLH
UniProt P46108, sequence (P46108 whole entry, looked up): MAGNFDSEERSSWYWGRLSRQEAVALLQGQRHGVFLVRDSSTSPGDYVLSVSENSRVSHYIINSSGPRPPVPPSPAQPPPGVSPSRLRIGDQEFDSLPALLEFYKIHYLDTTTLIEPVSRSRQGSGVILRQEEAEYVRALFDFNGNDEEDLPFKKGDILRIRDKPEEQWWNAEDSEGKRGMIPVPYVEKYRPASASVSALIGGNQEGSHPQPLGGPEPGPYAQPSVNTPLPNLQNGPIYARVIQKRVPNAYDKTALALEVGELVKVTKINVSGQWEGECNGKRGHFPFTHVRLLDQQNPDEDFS
UniProt Q8IWY9, sequence (Q8IWY9 whole entry, looked up): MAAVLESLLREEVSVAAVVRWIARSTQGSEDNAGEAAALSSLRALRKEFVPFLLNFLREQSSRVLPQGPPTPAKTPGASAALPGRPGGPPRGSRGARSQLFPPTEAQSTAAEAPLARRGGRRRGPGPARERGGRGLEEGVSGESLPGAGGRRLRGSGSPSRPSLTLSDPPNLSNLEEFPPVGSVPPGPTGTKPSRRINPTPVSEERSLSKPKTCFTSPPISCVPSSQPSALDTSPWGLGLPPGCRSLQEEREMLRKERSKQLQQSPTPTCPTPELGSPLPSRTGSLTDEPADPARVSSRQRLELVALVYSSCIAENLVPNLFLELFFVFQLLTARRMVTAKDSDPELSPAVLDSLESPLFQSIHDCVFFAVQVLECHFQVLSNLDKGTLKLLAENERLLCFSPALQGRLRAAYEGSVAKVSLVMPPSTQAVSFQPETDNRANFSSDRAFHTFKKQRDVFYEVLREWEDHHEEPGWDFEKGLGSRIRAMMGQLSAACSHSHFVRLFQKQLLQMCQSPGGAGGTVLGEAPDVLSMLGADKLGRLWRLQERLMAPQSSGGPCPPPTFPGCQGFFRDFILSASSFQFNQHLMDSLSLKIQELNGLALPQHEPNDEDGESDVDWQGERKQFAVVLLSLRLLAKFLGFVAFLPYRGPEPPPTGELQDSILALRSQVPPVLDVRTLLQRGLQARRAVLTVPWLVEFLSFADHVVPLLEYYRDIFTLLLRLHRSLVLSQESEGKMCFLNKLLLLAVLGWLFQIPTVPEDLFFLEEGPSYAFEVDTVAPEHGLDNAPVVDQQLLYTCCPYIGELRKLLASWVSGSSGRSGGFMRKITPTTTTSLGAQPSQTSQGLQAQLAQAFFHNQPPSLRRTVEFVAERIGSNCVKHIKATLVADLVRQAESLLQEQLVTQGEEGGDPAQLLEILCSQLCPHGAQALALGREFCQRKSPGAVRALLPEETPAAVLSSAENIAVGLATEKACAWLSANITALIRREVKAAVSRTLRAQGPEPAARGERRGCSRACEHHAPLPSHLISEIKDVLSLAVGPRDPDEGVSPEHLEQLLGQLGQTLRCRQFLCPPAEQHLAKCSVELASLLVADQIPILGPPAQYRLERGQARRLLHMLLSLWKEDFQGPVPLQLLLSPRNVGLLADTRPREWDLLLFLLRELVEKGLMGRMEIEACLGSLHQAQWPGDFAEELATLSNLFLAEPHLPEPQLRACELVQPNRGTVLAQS
UniProt Q8NHZ8, sequence (Q8NHZ8 whole entry, looked up): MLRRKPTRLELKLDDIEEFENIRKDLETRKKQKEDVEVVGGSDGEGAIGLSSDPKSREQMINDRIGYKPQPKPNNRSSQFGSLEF

Compound in this test: CS(=O)(=O)CCNCc1ccc(-c2ccc3ncnc(Nc4ccc(OCc5cccc(F)c5)c(Cl)c4)c3c2)o1 [lapatinib]
Briefly: log2 fold change, soluble protein after heating vs DMSO (PISA); higher = thermal stabilisation; K562 cells, 10 uM, 30 min; active = over 0.2 and 3.5 SD of the protein, either way, in both replicates (recomputed). The essentials:
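Soluble protein was defined as the supernatant after 21,000xg for 90 min. It came from K562 cells at 2×10^6 cells/mL given 10 μM compound for 30 min, heated in aliquots for 3 min across 48°C-58°C, pooled, and extracted in PBS with 0.5% NP-40 at 4°C, and was quantified by TMTpro 16plex LC-MS/MS with equalised channel sums. Thermal stability against control samples, from duplicates, is reported as log2 fold change.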
Turning to CHP1 (UniProt Q99653), the log2 fold change was -0.054.
Turning to CES2 isoform 4 (UniProt O00748), the log2 fold change was 0.161.
CPT2 (UniProt P23786): the log2 fold change is 0.058.
On to CNN2 (UniProt Q99439), for which the log2 fold change was -0.041.
The same measure for CBX5 (UniProt P45973): 0.019.
The same measure for CNOT4 isoform 6 (UniProt O95628): -0.008.
In the case of CD55 isoform 7 (UniProt P08174), the log2 fold change is 0.031.
In the case of CPT1A (UniProt P50416), the log2 fold change was 0.1.
The same measure for CD81 (UniProt P60033): -0.032.
As to CRK (UniProt P46108), the log2 fold change was 0.012.
As for CSK (UniProt P41240), the figure is 0.008; as for CELF2 isoform 3 (UniProt O95319), 0.032.
CDK5RAP3 isoform 4 (UniProt Q96JB5): the log2 fold change is -0.034.
As for CSNK2A2 (UniProt P19784), the figure is 0.02.
The same measure for CCZ1 (UniProt P86791): -0.005.
With CBR1 (UniProt P16152), the log2 fold change was 0.037.
As for CHAMP1 (UniProt Q96JM3), the figure is -0.065.
The same measure for CHMP4C (UniProt Q96CF2): -0.027; for CBS (UniProt P35520): -0.026.
As for COX15 (UniProt Q7KZN9), the figure is 0.001; as for CDAN1 (UniProt Q8IWY9), 0.005.
For the target CDC26 (UniProt Q8NHZ8), the log2 fold change was -0.023.
As for COPS3 (UniProt Q9UNS2), the figure is -0.015.
Consider CALCOCO2 isoform 4 (UniProt Q13137), for which the log2 fold change is 0.
The same measure for CASP10 isoform 4 (UniProt Q92851): -0.047; for C9orf72 (UniProt Q96LT7): 0.062; for CSNK2A1 (UniProt P68400): 0.032.
Turning to CCNB1 (UniProt P14635), the log2 fold change was -0.044.
Turning to CHCHD1 (UniProt Q96BP2), the log2 fold change was -0.055.
CERT isoform 3 (UniProt Q9Y5P4): the log2 fold change is 0.247.
Take CCDC9 (UniProt Q9Y3X0): the log2 fold change was 0.003.
As for CAMKK2 (UniProt Q96RR4), the figure is 0.025; as for COMT (UniProt P21964), -0.042; as for CCNK isoform 4 (UniProt O75909), 0.066.
For CDC42BPA isoform 6 (UniProt Q5VT25), the log2 fold change is 0.106.
Turning to C9orf64 (UniProt Q5T6V5), the log2 fold change is 0.043.
